Experiment [1] is described as follows: A CellTox Green Cytotoxicity Assay to monitor cytotoxicity in HEK293 cells - 32 hour (AID 1224881). Note: nearly all actives have a fitted effect of over 40% in size. The method in brief: (§1)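 Cells (HEK293, 600/well) and dye reagent are dispensed together. After 5 h at 37 C, 23 nL compound is pinned in. Plates stay at 37 C for 40 h with fluorescence read at 0h, 8h, 16h, 24h, 32h and 40h.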
The nature of experiment [2]: A CellTox Green Cytotoxicity Assay to monitor cytotoxicity in HepG2 cells - 0 hour (AID 1224882). Note: nearly all actives have a fitted effect of over 35% in size. An outline of the steps: (§2)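 Cells and non-lytic dye reagent are dispensed together (600 HepG2 cells/well) and incubated 5 h before DMSO compound transfer. Kinetic fluorescence is then recorded in the same wells during 40 h at 37 C.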
Experiment [3] in a line: A CellTox Green Cytotoxicity Assay to monitor cytotoxicity in HEK293 cells - 8 hour (AID 1224884). Note: nearly all actives have a fitted effect of over 35% in size. The method in brief:
as §1

The nature of experiment [4]: qHTS RealTime-Glo MT Cell Viability Assay in HEK293 cells - 24 hour (AID 1224886). Note: top concentration of the series differs between compounds; nearly all actives have a fitted effect of over 50% in size. An outline of the steps: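 Reads taken at 0, 8, 16, 24, 32 and 40 h from the same wells. HEK293 cells (600/well) carried RealTime-Glo reagents from seeding, with compound added after a 5 h settle at 37 C.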
For orientation: Quantitative high-throughput screening tests each substance at several concentrations.

Experiment [5] in a line: qHTS RealTime-Glo MT Cell Viability Assay in HEK293 cells - 8 hour (AID 1224887). Note: top concentration of the series differs between compounds; nearly all actives have a fitted effect of over 50% in size. An outline of the steps:
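Real-time viability in HEK293: signal arises when living cells convert a prosubstrate for NanoLuc in the medium, so luminescence tracks viable cell number. Compound (23 nL, DMSO) added 5 h post-seeding; kinetic reads at 0–40 h, 37 C.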

Experiment [6] in a line: A CellTox Green Cytotoxicity Assay to monitor cytotoxicity in HEK293 cells - 16 hour (AID 1224888). Note: nearly all actives have a fitted effect of over 35% in size. An outline of the steps: as §1
Experiment [7] in a line: qHTS RealTime-Glo MT Cell Viability Assay in HepG2 cells - 0 hour (AID 1224889). Note: nearly all actives have a fitted effect of over 50% in size. An outline of the steps:
(§3)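 HepG2 suspension premixed with RealTime-Glo reagents is plated at 600 cells per well and left 5 h at 37 C/5% CO2. Compounds in DMSO then go in, and bioluminescence reflecting viable cell number is recorded over 40 h.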

Experiment [8] is described as follows: A CellTox Green Cytotoxicity Assay to monitor cytotoxicity in HepG2 cells - 8 hour (AID 1224890). Note: nearly all actives have a fitted effect of over 45% in size. The method in brief: as §2
Experiment [9] is described as follows: qHTS assay to identify small molecule antagonists of the estrogen receptor alpha (ER-alpha) signaling pathway using the BG1 cell line in the presence of 0.1 nM 17-beta-estradiol - cell viability counter screen (AID 1259241). Note: nearly all actives have a fitted effect of over 40% in size. The method in brief: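 Cells were plated and left 24 hr, compounds in DMSO were pinned in, 17beta-estradiol was added to 0.1 nM final, and after 22 hr CellTiter-Fluor reagent was added for 30 min before fluorescence was read.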

Experiment [10] can be described thus: qHTS assay to identify small molecule antagonists of the androgen receptor (AR) signaling pathway using the MDA cell line in the presence of 0.5 nM R1881 - cell viability counter screen (AID 1259242). Note: nearly all actives have a fitted effect of over 45% in size. The method in brief:
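Steps: plate MDA-kb2 cells, rest 5 hr at 37C without CO2; pin in compounds in DMSO; add R1881 to 0.5 nM final; incubate 16 hr; add CellTiter-Fluor, 30 min; read fluorescence.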

Experiment [11] has as its target Androgen receptor (Homo sapiens) (UniProt P10275). In words: qHTS assay to identify small molecule antagonists of the androgen receptor (AR) signaling pathway using the MDA cell line in the presence of 0.5 nM R1881 (AID 1259243). Note: nearly all actives have a fitted effect of over 50% in size. An outline of the steps:
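Stably transfected MDA-kb2 cells express luciferase from an MMTV promoter bearing both AR and GR response elements. Compounds plus 0.5 nM R1881 (final) were incubated 16 hr at 37C without CO2, then luminescence measured.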

Experiment [12] deals with Estrogen receptor (Homo sapiens) (UniProt P03372). In words: qHTS assay to identify small molecule antagonists of the estrogen receptor alpha (ER-alpha) signaling pathway using the BG1 cell line in the presence of 0.1 nM 17-beta-estradiol (AID 1259244). Note: nearly all actives have a fitted effect of over 50% in size. Note: potency is the fitted concentration of half-maximal effect. The method in brief:
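Antagonist mode: compounds in DMSO are pinned onto VM7Luc4E2 reporter cells, 0.1 nM final 17beta-estradiol is added, and after 22 h at 37C luciferase luminescence is measured with ONE-Glo.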

Experiment [13] in a line: qHTS assay to identify small molecule HDAC inhibitors (AID 1259364).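 Note: wild-type HCT-116 cells with endogenous class I/II HDAC activity; top concentration of the series differs between compounds; nearly all actives have a fitted effect of over 45% in size.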 The method in brief:
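Cells (HCT-116, wild type) are seeded at 1,500 per well, incubated overnight, treated with compound in DMSO for 2 hr, then developed with HDAC-Glo I/II reagent for 30 min at room temperature.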

A short description of experiment [14]: qHTS assay to identify small molecule HDAC inhibitors - cell viability counter screen (AID 1259365). The method in brief: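 Counter screen in wild-type HCT-116 cells: compounds dissolved in DMSO are pin-transferred onto overnight-plated cells and left 2hr at 37C. ATP-based CellTiter-Glo luminescence then measures viable cells.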
Experiment [15] is described as follows: qHTS assay to identify small molecule agonists of the sonic hedgehog signaling (Shh) pathway - cell viability counter screen (AID 1259366). Note: nearly all actives have a fitted effect of over 50% in size. Note: potency is the fitted concentration of half-maximal effect. The method in brief: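 Cells are plated at 2,000 per well and left 4hr at 37C, 5% CO2 before compound addition. After 23hr of treatment, CellTiter-Fluor reagent is added for 1hr at 37C and fluorescence is measured.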

The nature of experiment [16]: qHTS assay to identify small molecule antagonists of the sonic hedgehog signaling (Shh) pathway - cell viability counter screen (AID 1259367). Note: nearly all actives have a fitted effect of over 55% in size. Note: potency is the fitted concentration of half-maximal effect. An outline of the steps:
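CellTiter-Fluor signal in conditioned medium-stimulated 3T3 Gli1-Luc cells, 23 hr compound exposure, 37C.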

A short description of experiment [17]: qHTS assay to identify small molecule agonists of the sonic hedgehog signaling (Shh) pathway (AID 1259368; calls by dose curve;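 note: NIH/3T3-derived 3T3Gli1-Luc cells carrying a stable Gli1-driven firefly luciferase reporter; series mostly up to about 92 µM; nearly all actives have a fitted effect of over 15% in size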). An outline of the steps: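 Cells of a mouse NIH/3T3 clone stably expressing luciferase under the Gli1 transcriptional response element are exposed to test chemicals for 24 hr at 37 C. Pathway activation is detected as a rise in luminescence.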
Experiment [18] in a line: qHTS RealTime-Glo MT Cell Viability Assay in HepG2 cells - 16 hour (AID 1224885). Note: nearly all actives have a fitted effect of over 50% in size. The method in brief: as §3
Experiment [19] is described as follows: qHTS assay to identify small molecule phospholipidosis (PLD) inducers (AID 1259344; active = well fitted curve in the direction sought with a large enough effect; an effect the other way counts as inactive or inconclusive). An outline of the steps:
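Accumulated phospholipid, stained red by LipidTOX during 24 h compound treatment of HepG2 cells at 37 C, is quantified from images as pit number and intensity, normalised per cell using Hoechst-stained nuclei.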

The nature of experiment [20]: A CellTox Green Cytotoxicity Assay to monitor cytotoxicity in HepG2 cells - 32 hour (AID 1224883). Note: nearly all actives have a fitted effect of over 50% in size. The method in brief: as §2

The values that follow come from PubChem BioAssay (Tox21).

Inconclusive results are not listed. Calls of active or inactive are those of the source. Unless noted, calls come from the whole dose curve; as a rule, active = well fitted curve in the direction sought with a large enough effect in the repeat runs; inconclusive = weak or mixed curves; inactive = no such curve, though single readings can be large; an effect the other way counts as inactive or inconclusive.

Sequence of Androgen receptor (Homo sapiens) (P10275 whole entry, looked up): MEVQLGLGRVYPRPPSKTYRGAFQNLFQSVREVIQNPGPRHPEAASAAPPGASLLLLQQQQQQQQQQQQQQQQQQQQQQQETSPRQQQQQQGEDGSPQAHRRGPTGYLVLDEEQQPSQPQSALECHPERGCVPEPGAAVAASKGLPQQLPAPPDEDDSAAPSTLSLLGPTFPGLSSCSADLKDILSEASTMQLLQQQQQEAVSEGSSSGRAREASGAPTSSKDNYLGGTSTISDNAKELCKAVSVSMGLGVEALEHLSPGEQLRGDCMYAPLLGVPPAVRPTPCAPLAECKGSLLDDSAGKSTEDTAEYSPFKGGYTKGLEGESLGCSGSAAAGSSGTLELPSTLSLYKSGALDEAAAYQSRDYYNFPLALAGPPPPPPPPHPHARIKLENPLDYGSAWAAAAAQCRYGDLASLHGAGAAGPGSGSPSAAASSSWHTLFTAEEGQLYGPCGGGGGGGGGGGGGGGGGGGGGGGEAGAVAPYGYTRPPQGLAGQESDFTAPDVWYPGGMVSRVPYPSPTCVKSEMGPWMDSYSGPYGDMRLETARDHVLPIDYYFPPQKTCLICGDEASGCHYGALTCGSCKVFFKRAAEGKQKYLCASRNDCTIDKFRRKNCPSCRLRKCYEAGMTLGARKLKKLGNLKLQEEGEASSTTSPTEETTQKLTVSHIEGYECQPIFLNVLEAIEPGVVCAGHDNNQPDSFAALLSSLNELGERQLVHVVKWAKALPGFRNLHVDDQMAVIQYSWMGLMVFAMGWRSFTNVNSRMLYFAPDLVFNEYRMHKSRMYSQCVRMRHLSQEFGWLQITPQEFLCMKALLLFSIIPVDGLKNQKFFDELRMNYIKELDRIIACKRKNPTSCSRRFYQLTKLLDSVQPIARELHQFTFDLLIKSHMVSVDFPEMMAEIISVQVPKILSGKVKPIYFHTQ
Sequence of Estrogen receptor (Homo sapiens) (P03372 whole entry, looked up): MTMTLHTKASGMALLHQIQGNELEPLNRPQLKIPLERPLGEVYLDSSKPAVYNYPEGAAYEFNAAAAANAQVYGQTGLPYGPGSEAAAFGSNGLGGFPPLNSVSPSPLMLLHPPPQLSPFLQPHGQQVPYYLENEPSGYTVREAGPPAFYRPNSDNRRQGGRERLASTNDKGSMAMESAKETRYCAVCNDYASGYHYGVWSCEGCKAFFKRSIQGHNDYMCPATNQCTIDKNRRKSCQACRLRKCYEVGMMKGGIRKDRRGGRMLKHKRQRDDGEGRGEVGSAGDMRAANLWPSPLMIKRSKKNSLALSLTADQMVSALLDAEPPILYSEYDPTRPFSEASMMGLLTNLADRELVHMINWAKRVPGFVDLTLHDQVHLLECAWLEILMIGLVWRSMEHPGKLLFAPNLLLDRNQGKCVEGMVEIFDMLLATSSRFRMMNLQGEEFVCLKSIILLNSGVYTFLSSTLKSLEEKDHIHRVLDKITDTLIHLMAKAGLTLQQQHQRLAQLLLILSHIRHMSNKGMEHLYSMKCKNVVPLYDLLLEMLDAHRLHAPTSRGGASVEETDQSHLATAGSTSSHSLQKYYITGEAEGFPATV

Take `O=C(N[C@H]1CN2CCC1CC2)c1cc2ccoc2cn1`: the Potency entry in [1], in [3], in experiment [4], in [5], in experiment [6] and in experiment [7] was “inactive” each time. In addition, the Potency entry in [8], in experiment [11], in [12], in experiment [13], in experiment [15] and in experiment [16] was “inactive” each time. Besides, the compound was called inactive in experiment [2], in experiment [9], in [10], in experiment [14] and in [17].

As to `COC(=O)C1=CCCN(C)C1`, the Potency result in experiment [1], in experiment [3], in experiment [18], in experiment [5], in [7] and in experiment [8] was “inactive” each time. The Potency entry in experiment [12], in experiment [13], in experiment [15] and in experiment [16] was “inactive” in each case. Further, the outcome in experiment [2], in experiment [9], in experiment [10], in experiment [19], in experiment [14] and in [17] was inactive.

For the compound `CCN(Cc1ccc(Cl)nc1)/C(=C/[N+](=O)[O-])NC`, the Potency entry in experiment [1], in [20], in experiment [3], in experiment [18], in experiment [4] and in experiment [5] was “inactive” throughout. The Potency result in [6], in [7], in experiment [8], in [12], in experiment [13] and in experiment [15] was “inactive” throughout. Besides, the Potency entry in [16] is “inactive”. For the same compound, the result in experiment [10], in experiment [19], in [14] and in experiment [17] was inactive.

`COc1cccc2c1cc([N+](=O)[O-])c1c(C(=O)O)cc3c(c12)OCO3`: the Potency result in experiment [1], in experiment [3], in experiment [18], in [5], in experiment [6] and in experiment [8] was “inactive” in each case. For the same compound, the Potency entry in [13] was “inactive”. Also, the compound was called inactive in experiment [2] and in [17]. Also, the Potency in [12] was 6.86 µM (active); in [15], 12.2 µM (active); in [16], 12.2 µM (active).

In the case of `CCC#N`, the Potency entry in experiment [1], in experiment [20], in experiment [3], in experiment [18], in [4] and in experiment [5] was “inactive” each time. In addition, the Potency result in experiment [6], in experiment [7], in [8], in experiment [13] and in [15] was “inactive” each time. Also, the outcome in [9], in experiment [10], in experiment [14] and in experiment [17] was inactive.

On to `CC(Oc1ccc(Oc2ncc(C(F)(F)F)cc2Cl)cc1)C(=O)O` (stereo not drawn), for which the Potency entry in experiment [1], in experiment [20], in [3], in [18], in experiment [4] and in experiment [5] was “inactive” in each case. Besides, the Potency result in [6], in experiment [7], in experiment [8], in [11], in experiment [12] and in experiment [13] was “inactive” each time. Also, the Potency entry in experiment [15] and in experiment [16] was “inactive” in each case. Also, the outcome in experiment [9], in experiment [10], in experiment [14] and in [17] was inactive.

Take `COc1ccc(C(=O)N2CCCC2=O)cc1`: the Potency entry in experiment [1], in experiment [3], in [18], in experiment [4], in experiment [5] and in experiment [6] was “inactive” each time. The Potency entry in experiment [7], in [8], in experiment [13], in experiment [15] and in experiment [16] was “inactive” throughout. In addition, the result in experiment [2], in [9], in experiment [10], in experiment [19], in experiment [14] and in experiment [17] was inactive.

`CC(C(O)c1ccccc1)N(C)C/C=C/c1ccccc1` (stereo not drawn): the Potency result in [1], in [3], in experiment [18], in [4], in experiment [5] and in experiment [7] was “inactive” in each case. Besides, the Potency entry in experiment [8], in [11], in experiment [12], in experiment [13] and in experiment [15] was “inactive” throughout. Besides, the result in experiment [2], in experiment [9], in [10], in experiment [14] and in experiment [17] was inactive.
